Assay results: PubChem BioAssay AID2284201 (EPA ToxCast)
Active and inactive are the calls of the source. Rule for the calls: active = hit-call score of the fitted dose curve at least 0.9, where 1 is the maximum; inactive = score below 0.9.

biological target: SLC6A2 (gene 6530) (UniProt P23975); experiment: ERF_FR_TR_hSLC6A2: Eurofins (ERF) Radioligand Transport Binding LeadHunter Assay for human Norepinephrine NET Antagonism, conducted at France lab site
Procedure: ERF_FR_TR_hSLC6A2 is a biochemical, single-readout assay that uses extracted gene-proteins in a cell-free assay. Measurements were taken 2 hour after chemical dosing in a 96-well plate. See NET Human Norepinephrine Transporter Binding (Antagonist Radioligand) Assay, Cerep.ERF_FR_TR_hSLC6A2 is an assay component calculated from the ERF_FR_TR_hSLC6A2 assay. It is designed to measure radioligand binding using a type of binding reporter as detected by scintillation counting with radiometry technology.Data from the assay component ERF_FR_TR_hSLC6A2 was analyzed at the assay endpoint, ERF_FR_TR_hSLC6A2, in the positive analysis fitting direction relative to DMSO as the negative control and baseline of activity. Using a type of binding reporter, loss-of-signal activity can be used to understand changes in enzymatic activity as they relate to gene SLC6A2. To generalize the intended target to other relatable targets, this assay endpoint is annotated to the transporter intended target family, where the subfamily is SLC6 / Monoamine.
Human cells are incubated for 120 minutes at 4C with [3H]nisoxetine (1 nM) ligand and protriptyline as control inhibitor. Test Sample Requirements: Minimum for 1) Screen: 60 ul of 10 mM stock -OR- 1 mg (pre-weighed) for 10 uM final testing. 2) Dose Response: 90 ul of 10 mM stock -OR- 1 mg (pre-weighed) for a top concentration at 10 uM.

SLC6A2 (gene 6530), sequence (P23975 whole entry, looked up): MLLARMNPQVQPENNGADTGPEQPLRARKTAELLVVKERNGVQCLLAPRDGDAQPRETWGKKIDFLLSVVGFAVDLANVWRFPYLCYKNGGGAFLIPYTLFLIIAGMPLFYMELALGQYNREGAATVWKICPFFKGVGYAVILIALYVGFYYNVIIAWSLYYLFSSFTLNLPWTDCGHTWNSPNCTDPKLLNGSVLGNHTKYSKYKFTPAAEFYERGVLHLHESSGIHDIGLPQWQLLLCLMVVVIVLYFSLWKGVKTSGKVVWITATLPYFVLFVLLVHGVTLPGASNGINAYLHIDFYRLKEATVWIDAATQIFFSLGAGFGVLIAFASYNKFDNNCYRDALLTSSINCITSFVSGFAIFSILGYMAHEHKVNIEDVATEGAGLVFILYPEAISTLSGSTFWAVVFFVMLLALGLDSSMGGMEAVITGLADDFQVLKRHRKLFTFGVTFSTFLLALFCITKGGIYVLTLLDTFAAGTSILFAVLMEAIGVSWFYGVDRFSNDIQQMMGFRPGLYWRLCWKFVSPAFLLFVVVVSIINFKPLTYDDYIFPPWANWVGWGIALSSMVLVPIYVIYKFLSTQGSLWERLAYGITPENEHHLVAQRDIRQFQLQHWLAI

Row | SMILES | outcome | AC50
1 | CCCCC[C@H](O)CC(=O)CCc1ccc(O)c(OC)c1 | inactive | 
2 | O=C(/C=C/c1ccc(O)cc1)CC(=O)/C=C/c1ccc(O)cc1 |  | 2120 nM (active)
3 | COc1cc(/C=C/C(=O)CC(=O)/C=C/c2ccc(O)c(OC)c2)ccc1O |  | 2630 nM (active)
4 | COc1cc(CCC(=O)CC(=O)CCc2ccc(O)c(OC)c2)ccc1O | inactive | 
